# Source: the supplement of paper PMC12636033
# ± gives the standard deviation of the averaged measurements. Whole data set: some 33,000 sequences, median “E-score (rank enrichment, -0.5 to 0.5)” near -0.0068, cut for the highest 2% near 0.24. The sample as a whole holds a higher share of the highest values than the screen did.
# Tested on: muMax20 (Max(13-93) K31hArg/K57hArg, M65Nle)
# Assay: PBM 8-mer E-score (E-score (rank enrichment, -0.5 to 0.5)); higher = stronger preferential binding
# Experimental: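 Protein binding microarray (universal PBM chip covering all 10-mers in fixed probe flanks) with chemically synthesized human Max(13-93) bHLH-LZ analogs (not full-length Max) bearing noncanonical residues (hArg, Tha, Aib, Nle at 65) and aromatic Cys staples. Read-out per 8-mer (and its reverse complement): E-score (rank-based enrichment, -0.5 to 0.5) and Z-score of median probe intensity.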
row,Sequence,PBM 8-mer E-score
1,ATGTTTGA,0.207 ± 0.051
2,AAAAGACC,0.0838 ± 0.031
3,ATTTGATA,0.176 ± 0.046
4,AATGAATA,0.275 ± 0.093
5,CCATATTA,0.124 ± 0.062
6,TGTATAAA,0.207 ± 0.0065
7,ACCATACA,0.144 ± 0.051
8,AGCTTGCA,-0.0404 ± 0.11
9,GACCACGC,0.121 ± 0.055
10,CACACGTC,0.0717 ± 0.034
11,ATTAAGTG,0.148 ± 0.031
12,CATCTTCC,0.14 ± 0.005
13,ACACATCT,0.11 ± 0.072
14,ATGCATGA,0.276 ± 0.055
15,ATCATGAT,0.289 ± 0.0047
16,CGACAAGA,-0.0978 ± 0.12
17,AGCGTGGA,0.045 ± 0.011
18,AAATGTAC,0.238 ± 0.048
19,AGCTCCCC,-0.0268 ± 0.092
20,ATATATAA,0.288 ± 0.052
21,CTGAAAGA,0.0447 ± 0.09
22,AGTCCTGA,-0.233 ± 0.16
23,GGAAATAA,0.154 ± 0.013
24,GCGAATCA,-0.157 ± 0.067
25,ACCACGCA,-0.00629 ± 0.023

row,Sequence,PBM 8-mer E-score
1,ATTATTAG,0.247 ± 0.061
2,AACTTCTA,-0.0177 ± 0.042
3,GATAGCAC,0.0754 ± 0.042
4,ATCTACTG,-0.00673 ± 0.085
5,ACAATACA,0.191 ± 0.02
6,GCATAAGA,0.107 ± 0.021
7,AGATGTAT,0.177 ± 0.041
8,AAAAACCT,0.25 ± 0.024
9,CTGCTGCC,-0.156 ± 0.007
10,GTAACAAA,0.197 ± 0.067
11,ACGTGTCT,0.326 ± 0.036
12,AAGCTGAC,-0.16 ± 0.059
13,AGTACTAG,0.029 ± 0.019
14,ACCTAGCG,-0.048 ± 0.057
15,GGGTCAAC,-0.0771 ± 0.079
16,CACTCGCG,-0.0815 ± 0.047
17,ATCTCAGC,-0.206 ± 0.11
18,CGTGCTCC,0.0253 ± 0.0099
19,AGCTCGTG,0.0196 ± 0.019
20,ATCCCTGG,-0.185 ± 0.058
21,TGTGAAAA,0.289 ± 0.071
22,AATATTTA,0.287 ± 0.011
23,CATAAACA,0.252 ± 0.053
24,CATACCAG,0.0299 ± 0.094
25,AACAATAG,0.0278 ± 0.047

row,Sequence,PBM 8-mer E-score
1,CTAATAAA,0.163 ± 0.024
2,AATGACTC,0.152 ± 0.015
3,CTAGCGAC,-0.0457 ± 0.095
4,GATGTGAA,0.105 ± 0.079
5,ACACGTAT,0.218 ± 0.052
6,AATTGATC,0.0857 ± 0.087
7,AATAGTAG,0.0461 ± 0.02
8,TAATATTA,0.337 ± 0.011
9,ATACGTAA,0.112 ± 0.077
10,ATCACACG,0.157 ± 0.065
11,TCACCGCA,-0.0327 ± 0.14
12,AGTACTAC,0.28 ± 0.035
13,GGCACGAC,0.0476 ± 0.078
14,GCAGCCAC,-0.0591 ± 0.03
15,ACAATCAT,0.273 ± 0.042
16,GTCCTAAA,0.0453 ± 0.11
17,ATTATTTA,0.256 ± 0.072
18,AATACCTA,0.214 ± 0.067
19,ACATGAGT,0.0854 ± 0.027
20,ATCTTGAC,0.00194 ± 0.029
21,CCTAAGAC,0.0353 ± 0.033
22,ATCGCGCG,0.0373 ± 0.16
23,CACAAAAC,0.165 ± 0.027
24,CTCTTGAC,-0.0583 ± 0.0029
25,CAAACGTC,0.0182 ± 0.068

row,Sequence,PBM 8-mer E-score
1,GAATGTAC,-0.0364 ± 0.078
2,ATAATAAA,0.217 ± 0.023
3,CGCGCCAG,-0.222 ± 0.12
4,AAAGTATA,0.315 ± 0.012
5,AGTATTAG,0.0793 ± 0.032
6,ACGCGCGT,0.19 ± 0.13
7,CCTAGTAC,0.0875 ± 0.082
8,CACCTAGC,0.0921 ± 0.017
9,AGGTTAGG,0.0305 ± 0.073
10,ATAAGGCC,-0.0432 ± 0.14
11,ACTGGACT,-0.0734 ± 0.014
12,TTATTGAA,0.3 ± 0.045
13,GTGTATTA,0.277 ± 0.0053
14,CATATTAG,0.121 ± 0.053
15,CCCGTGTC,-0.147 ± 0.032
16,ATCCCCGG,-0.16 ± 0.024
17,ATACATAA,0.255 ± 0.032
18,AATACTAA,0.158 ± 0.052
19,ACGGCACC,-0.104 ± 0.13
20,AGGCATGC,0.121 ± 0.03
21,TCCAGCAA,0.0563 ± 0.029
22,GTGTACAA,0.1868 ± 0.0017
23,TCATGTAA,0.112 ± 0.08
24,CAATTTGG,0.0732 ± 0.059
25,GATTAGAA,0.0438 ± 0.032

row,Sequence,PBM 8-mer E-score
1,CATATAAA,0.329 ± 0.056
2,CCACGCGC,0.03925 ± 0.00016
3,ATATACGC,0.0468 ± 0.016
4,ATTTCAAA,0.252 ± 0.0095
5,GTATAATA,0.247 ± 0.093
6,GCTCCCCA,0.128 ± 0.042
7,CTTGAGTC,-0.0129 ± 0.11
8,CGGCGGAC,-0.282 ± 0.091
9,ATCCTAGC,0.247 ± 0.0046
10,GTTCTTGA,0.0649 ± 0.045
11,ACATTGTG,0.144 ± 0.17
12,AAACAAAT,0.284 ± 0.031
13,CCTTCGAC,-0.147 ± 0.0063
14,CCACATGA,0.225 ± 0.1
15,GAACGGGC,-0.0738 ± 0.11
16,CAAACCCA,0.212 ± 0.0064
17,GGCCCTAA,0.0586 ± 0.04
18,GTTCAATA,0.159 ± 0.039
19,ACGTGAGA,0.168 ± 0.054
20,CGACCTGC,-0.105 ± 0.063
21,ACTAACAC,0.0454 ± 0.029
22,GACGTTGA,0.0147 ± 0.11
23,GCATAGTA,0.277 ± 0.041
24,GTATATAA,0.202 ± 0.069
25,CAAGTGTA,0.244 ± 0.042

row,Sequence,PBM 8-mer E-score
1,CGCGTGAA,0.00405 ± 0.02
2,GGACGGAA,-0.0931 ± 0.17
3,GAAAAACA,0.16 ± 0.037
4,ACATGAAG,0.0775 ± 0.23
5,ATAACACC,0.134 ± 0.014
6,GAGGAGCC,-0.1 ± 0.084
7,AATATAGT,0.219 ± 0.013
8,GTGTTATA,0.2767 ± 0.0021
9,ATTTAGAC,0.0494 ± 0.067
10,AAACCCAT,0.0906 ± 0.057
11,GCGCGAAC,-0.0762 ± 0.17
12,TAAACAAA,0.184 ± 0.008
13,ATCACCAG,-0.0679 ± 0.034
14,ATATTGAC,0.0428 ± 0.0027
15,CCATGGTA,0.143 ± 0.12
16,CGAGCCGA,-0.153 ± 0.036
17,AATATAAG,0.207 ± 0.045
18,GCCATATA,0.0868 ± 0.0087
19,AGTAATCA,0.109 ± 0.12
20,ACCTACTG,0.118 ± 0.053
21,CAATACAC,0.194 ± 0.043
22,CATGCTGA,0.2602 ± 0.0021
23,CCATGTGC,0.265 ± 0.12
24,ATCAAAAG,0.0605 ± 0.033
25,ACCAATTG,0.211 ± 0.013

row,Sequence,PBM 8-mer E-score
1,GTTAGATA,0.164 ± 0.13
2,CTCAGAGC,-0.28 ± 0.041
3,GAAGAACA,0.127 ± 0.031
4,ATAACATC,0.249 ± 0.13
5,AGTAATAG,0.227 ± 0.078
6,TAGTTATA,0.288 ± 0.068
7,ATAGTAGG,0.0443 ± 0.12
8,ATTCTATG,0.109 ± 0.0098
9,GTACTTCA,0.237 ± 0.13
10,ATGACACG,0.238 ± 0.041
11,GCCCACCC,0.294 ± 0.07
12,ATGTGTTA,0.276 ± 0.076
13,AGAGTTCA,-0.124 ± 0.038
14,CACGTGGC,0.442 ± 0.068
15,AACACTCT,-0.00142 ± 0.039
16,CTCGACGA,-0.142 ± 0.024
17,CACCATTA,0.0322 ± 0.16
18,AACGGAGT,-0.013 ± 0.052
19,ATATTAAG,0.163 ± 0.058
20,AAGCTACG,0.0404 ± 0.15
21,ATGCAATG,-0.00261 ± 0.02
22,AAAACCCC,0.126 ± 0.077
23,GGTTTATA,0.051 ± 0.032
